39 molecules from the supplement of paper PMC10127200 can be followed below.

Counter-ions that a name gives are not always drawn.

The subject of the first experiment is HEPG2. The experiment in a line: Euclidean distance of Cell Painting phenotypic profile (signed KS, 77 features) to DMSO centroid (dimensionless distance); 5 or 10 uM (library dependent); higher = stronger phenotypic change vs DMSO (phenoactivity). Conditions: 48 h. A digest of the protocol: (§1)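 Stained cells were imaged confocally at 20X with 9 fields per well, after 48 h of exposure to library compounds at 10 or 5 uM (set by library; 0.1% DMSO final). The cells were five cancer lines and a healthy fibroblast line. From the images, Harmony extracted 77 features, each expressed as a signed Kolmogorov-Smirnov statistic relative to same-plate vehicle wells. Phenoactivity is measured as Euclidean distance to the median vehicle profile, using plate-position-corrected, correlation-weighted profiles averaged across replicates at the top dose.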
Consider `O=[N+]([O-])c1cn2c(n1)OC[C@@H](OCc1ccc(OC(F)(F)F)cc1)C2`, for which the Euclidean distance is 0.872. `COc1cc2nccc(Oc3ccc(NC(=O)C4(C(=O)Nc5ccc(F)cc5)CC4)cc3)c2cc1OC` [Cabozantinib malate (XL184)] gave an Euclidean distance of 1.89.

`Cc1cnc(Nc2ccc(N3CCN(C)CC3)cc2)nc1Nc1cccc(S(=O)(=O)NC(C)(C)C)c1` registered an Euclidean distance of 2.58. Regarding `Cc1cc(O)c(C(=O)N[C@@H](C(=O)N[C@@H]2C(=O)N3C(C(=O)O)=C(CSc4nnnn4C)CS[C@H]23)c2ccc(O)cc2)cn1` [Cefpiramide sodium], the Euclidean distance is 0.51. The molecule `CCCCCCCCCCCCCCCCOP(=O)([O-])OCC[N+](C)(C)C` [Miltefosine] registered an Euclidean distance of 1.15.

`CCCc1cc(=O)[nH]c(=S)[nH]1` [Propylthiouracil]: the Euclidean distance came to 0.77. Consider `CC(NC(=O)c1ccccc1/N=C/c1c(O)ccc2ccccc12)c1ccccc1` (configuration not stated) [Sirtinol], for which the Euclidean distance worked out at 2.2. Take `N#C/C(=C(/N)Sc1ccc(N)cc1)c1ccccc1C(F)(F)F`: the Euclidean distance came to 1.41. `CCOc1ccc(C[C@H]2NC(=O)CCSSC[C@@H](C(=O)N3CCC[C@H]3C(=O)N[C@@H](CCCN)C(=O)NCC(N)=O)NC(=O)[C@H](CC(N)=O)NC(=O)[C@H]([C@@H](C)O)NC(=O)[C@H]([C@@H](C)CC)NC2=O)cc1` [Atosiban Acetate] yielded an Euclidean distance of 1.37. Still for that read-out and setting: the result for `COC(=O)C1=CO[C@@H](O[C@@H]2O[C@H](CO)[C@@H](O)[C@H](O)[C@H]2O)[C@@H]2C(CO)=CC[C@H]12` [Geniposide] reads 0.616. On the same count and under the same terms, the result for `C[N+](C)(C)NCCC(=O)[O-]` [Mildronate] reads 0.54; that for `CNC(=O)c1ccccc1Nc1nc(Nc2ccc(N3CCOCC3)cc2OC)ncc1Cl`, 2.08.

With `OC[C@H]1O[C@@H](c2ccc(Cl)c(Cc3ccc(O[C@H]4CCOC4)cc3)c2)[C@H](O)[C@@H](O)[C@@H]1O`, the Euclidean distance is 0.52.

The next experiment deals with OVCAR4. The description is as above. The note with it: 48 h. In short, it runs like this:
as §1
With `CC[C@H]1OC(=O)[C@@](C)(F)C(=O)[C@H](C)[C@@H](O[C@@H]2O[C@H](C)C[C@H](N(C)C)[C@H]2O)[C@](C)(OC)C[C@@H](C)C(=O)[C@H](C)[C@H]2N(CCCCn3cc(-c4cccc(N)c4)nn3)C(=O)O[C@]12C` [Solithromycin], the Euclidean distance was determined as 0.99. The molecule `CN1CCCC(n2nc(Cc3ccc(Cl)cc3)c3ccccc3c2=O)CC1` (configuration not stated) [Azelastine HCl] displayed an Euclidean distance of 0.789.

In turn, `C[C@H](O)[C@H](O)[C@H]1CNc2[nH]c(N)nc(=O)c2N1` [Sapropterin Dihydrochloride] gave an Euclidean distance of 0.643.

Turning to `CN(C)c1ccc(C(=C2C=CC(=[N+](C)C)C=C2)c2ccc(N(C)C)cc2)cc1` [Crystal Violet], the Euclidean distance is 2.56. For `Cc1cccc(-c2[nH]c(C(C)(C)C)nc2-c2ccc3c(c2)OCO3)n1`, the Euclidean distance was 1.62. In the case of `CCCCC1=NC2(CCCC2)C(=O)N1Cc1ccc(-c2ccccc2S(=O)(=O)Nc2noc(C)c2C)c(COCC)c1`, the Euclidean distance came to 0.927.

As for `COC(c1ccccc1)(c1ccccc1)[C@H](Oc1nc(C)cc(C)n1)C(=O)O` [Ambrisentan], the Euclidean distance worked out at 1.52. The molecule `CCN1CCC[C@H]1CNC(=O)c1cc(S(N)(=O)=O)ccc1OC` [Levosulpiride] returned an Euclidean distance of 1.77. In turn, `CCCOC(C(=O)OC1CCN(C)CC1)(c1ccccc1)c1ccccc1` [Propiverine hydrochloride] displayed an Euclidean distance of 1.35. `O=C(O)CCC(=O)c1ccc(-c2ccccc2)cc1` [Fenbufen] showed an Euclidean distance of 1.11. On to `O=C(Nc1ccccc1Br)N[C@@H]1CCN(c2ccc(C(F)(F)F)cn2)C1`, for which the Euclidean distance came out at 1.21. The same measure, in the same setting: the result for `C[C@]12CC[C@H](O)CC1=CC[C@@H]1[C@@H]2CC[C@]2(C)C(n3cnc4ccccc43)=CC[C@@H]12` [Galeterone] reads 1.04.

Molecule `O=C1NC(=O)C(c2ccccc2)(c2ccccc2)N1` [Phenytoin] yielded an Euclidean distance of 0.752.

In turn, `O=C(O)CCCN1CCC(O[C@@H](c2ccc(Cl)cc2)c2ccccn2)CC1` [Bepotastine] displayed an Euclidean distance of 0.955. For the molecule `CCC[C@@H]1C[C@@H](C(=O)N[C@@H]([C@H]2O[C@H](SC)[C@H](O)[C@@H](O)[C@H]2O)[C@@H](C)O)N(C)C1` [Lincomycin HCl], the Euclidean distance worked out at 1.31.

Regarding `CCCCCCCN(CC)CCCC(O)c1ccc(NS(C)(=O)=O)cc1` (configuration not stated) [Ibutilide Fumarate], the Euclidean distance is 1.47.

`CCCCCCCCCC(=O)OC1(c2ccc(Cl)cc2)CCN(CCCC(=O)c2ccc(F)cc2)CC1` [Haloperidol Decanoate] yielded an Euclidean distance of 1.26.

Molecule `Nc1ccc(S(=O)(=O)c2ccc(N)cc2)cc1` [Dapson] returned an Euclidean distance of 1.8.

In the case of `CC(=O)OCC(=O)[C@@]12N=C(C)O[C@@H]1C[C@H]1[C@@H]3CCC4=CC(=O)C=C[C@]4(C)[C@H]3[C@@H](O)C[C@@]12C` [Deflazacort], the Euclidean distance amounted to 1.7. `COCCNCCc1cccc(Nc2ncc3c(n2)-c2ccccc2[C@H](c2ccccc2F)C3)c1` [Derazantinib(ARQ-087)] displayed an Euclidean distance of 4. On to `CC(C)/N=c1\cc2n(-c3ccc(Cl)cc3)c3ccccc3nc-2cc1Nc1ccc(Cl)cc1` [Clofazimine], for which the Euclidean distance came to 1.05.

In the case of `COc1ccc(Cl)cc1NC(=O)Nc1cc(C)nc2ccccc12`, the Euclidean distance is 1.47. `Cc1cccc(-c2[nH]c(C(C)(C)C)nc2-c2ccc3nccnc3c2)n1` had an Euclidean distance of 0.948. With `O=S(=O)(O)c1cc(O)ccc1O` [Ethamsylate], the Euclidean distance turned out to be 1.57. Turning to `CCOC(=O)c1ccc(N2NC(=O)C(=Cc3ccc([N+](=O)[O-])o3)C2=O)cc1`, the Euclidean distance amounted to 1.17. For `CN(CCCCCCCCCCN(C)C(=O)Oc1cccc([N+](C)(C)C)c1)C(=O)Oc1cccc([N+](C)(C)C)c1` [Demecarium Bromide], the Euclidean distance came out at 1.24. `O=[N+]([O-])c1cn2c(n1)OC[C@@H](OCc1ccc(OC(F)(F)F)cc1)C2` came in with an Euclidean distance of 1.03.

Regarding `COc1cc2nccc(Oc3ccc(NC(=O)C4(C(=O)Nc5ccc(F)cc5)CC4)cc3)c2cc1OC` [Cabozantinib malate (XL184)], the Euclidean distance turned out to be 2.25. On the same count and under the same terms, the result for `Cc1cnc(Nc2ccc(N3CCN(C)CC3)cc2)nc1Nc1cccc(S(=O)(=O)NC(C)(C)C)c1` reads 3.26; that for `Cc1cc(O)c(C(=O)N[C@@H](C(=O)N[C@@H]2C(=O)N3C(C(=O)O)=C(CSc4nnnn4C)CS[C@H]23)c2ccc(O)cc2)cn1` [Cefpiramide sodium], 0.977. As for `CCCCCCCCCCCCCCCCOP(=O)([O-])OCC[N+](C)(C)C` [Miltefosine], the Euclidean distance amounted to 1.63. Take `CCCc1cc(=O)[nH]c(=S)[nH]1` [Propylthiouracil]: the Euclidean distance is 1.77. Consider `CC(NC(=O)c1ccccc1/N=C/c1c(O)ccc2ccccc12)c1ccccc1` (configuration not stated) [Sirtinol], for which the Euclidean distance is 0.857.

The molecule `N#C/C(=C(/N)Sc1ccc(N)cc1)c1ccccc1C(F)(F)F` came in with an Euclidean distance of 0.988.

As for `CCOc1ccc(C[C@H]2NC(=O)CCSSC[C@@H](C(=O)N3CCC[C@H]3C(=O)N[C@@H](CCCN)C(=O)NCC(N)=O)NC(=O)[C@H](CC(N)=O)NC(=O)[C@H]([C@@H](C)O)NC(=O)[C@H]([C@@H](C)CC)NC2=O)cc1` [Atosiban Acetate], the Euclidean distance is 1.9. For the molecule `COC(=O)C1=CO[C@@H](O[C@@H]2O[C@H](CO)[C@@H](O)[C@H](O)[C@H]2O)[C@@H]2C(CO)=CC[C@H]12` [Geniposide], the Euclidean distance amounted to 1.23.

Molecule `C[N+](C)(C)NCCC(=O)[O-]` [Mildronate] came in with an Euclidean distance of 0.82. The molecule `CNC(=O)c1ccccc1Nc1nc(Nc2ccc(N3CCOCC3)cc2OC)ncc1Cl` returned an Euclidean distance of 3.5. The same measure, in the same setting: for `OC[C@H]1O[C@@H](c2ccc(Cl)c(Cc3ccc(O[C@H]4CCOC4)cc3)c2)[C@H](O)[C@@H](O)[C@@H]1O` the value was 0.801.
